Here are results for six compounds from PubChem BioAssay (NCATS).

Experiment [1] concerns Zika virus NS2B-NS3 protease. Briefly: Primary screen GU AMC qHTS for Zika virus inhibitors (AID 1347154).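 Also: 0% = no-inhibitor control and -100% = no-enzyme control; nearly all actives have a fitted effect of over 70% in size.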 The method in brief: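 Fluorogenic AMC-substrate cleavage by noncovalent NS2B-NS3 protease complex (25 nM, pH 8.0 Tris buffer with Tween 20) followed for 15 minutes at room temperature (~20% conversion). Percent inhibition from ex340/em450 signal change, fitted by 4-parameter Hill equation.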
A general note: Quantitative high-throughput screening tests each substance at several concentrations.

The nature of experiment [2]: Counterscreen qHTS for small molecule stabilizers of the endoplasmic reticulum resident proteome: GLuc-NoTag assay (AID 1508627).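 Also: 0% = thapsigargin alone and -100% = DMSO vehicle control.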 Summed up:
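Counterscreen line: SH-SY5Y-GLuc-NoTag cells, treated with compound 19 hr before a 4 hr, 100 nM thapsigargin calcium depletion. Secreted Gaussia luciferase in the medium was measured by luminescence after coelenterazine was added (0.07x final), with cells unlysed.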
In general terms: A counterscreen serves to expose hits that act by an unwanted route or on another target.

Experiment [3] is described as follows: Confirmatory qHTS for small molecule stabilizers of the endoplasmic reticulum resident proteome: Secreted ER Calcium Modulated Protein (SERCaMP) assay (AID 1508628). Also: nearly all actives have a fitted effect of over 40% in size. Also: potency is read from the fitted curve at half-maximal effect. Summed up: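 Reporter secretion upon ER calcium depletion (100 nM thapsigargin, 4 h, 37C) is measured as medium luminescence with coelenterazine, after 16 h compound pretreatment of SH-SY5Y-GLuc-SERCaMP cells; primary at three concentrations up to 38.3 uM, follow-up at 11 (up to 76.6 uM).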

For experiment [4], the target named is Cytochrome P450 1A2 (Homo sapiens) (UniProt P05177). Briefly: p450-cyp1a2 (AID 410; calls by dose curve; also: potency is read from the fitted curve at half-maximal effect;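 as to activity change, negative = inhibition: -100% = full effect of reference inhibitor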). The method in brief: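 Luminescent demethylation readout: Luciferin-ME (100uM, equal to Km) turned over by 20nM CYP1A2 for 60 min at room temperature after NADPH regeneration addition, following 10 min compound preincubation. Normalization used 57 uM furafylline as full inhibition.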
Cytochrome P450 1A2 (Homo sapiens), sequence (P05177 whole entry, looked up): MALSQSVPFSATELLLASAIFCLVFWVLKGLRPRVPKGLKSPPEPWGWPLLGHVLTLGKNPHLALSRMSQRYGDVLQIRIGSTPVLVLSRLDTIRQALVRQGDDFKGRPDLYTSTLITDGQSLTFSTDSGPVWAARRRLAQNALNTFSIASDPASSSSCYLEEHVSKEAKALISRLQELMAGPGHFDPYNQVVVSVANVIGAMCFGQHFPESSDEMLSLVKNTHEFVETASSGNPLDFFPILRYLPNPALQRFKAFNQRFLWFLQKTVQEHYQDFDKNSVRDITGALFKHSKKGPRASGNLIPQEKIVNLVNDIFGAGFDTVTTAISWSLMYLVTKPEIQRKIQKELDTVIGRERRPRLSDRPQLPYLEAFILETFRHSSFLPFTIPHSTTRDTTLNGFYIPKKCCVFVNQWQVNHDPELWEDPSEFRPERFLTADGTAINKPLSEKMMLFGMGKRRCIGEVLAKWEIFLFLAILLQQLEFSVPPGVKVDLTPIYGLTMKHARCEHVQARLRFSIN

In experiment [5] the target is Glucocorticoid receptor (Homo sapiens) (UniProt P04150). Briefly: GR-GFP Redistribution (AID 450;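 active = compounds whose dose series gives a full or clear partial fitted curve of increased nuclear translocation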; also: potency is read from the fitted curve at half-maximal effect). The settings on record: U2OS GR-GFP nuclear translocation, laser cytometry, 2 h.
Glucocorticoid receptor (Homo sapiens), sequence (P04150 whole entry, looked up, the tested form may be a part): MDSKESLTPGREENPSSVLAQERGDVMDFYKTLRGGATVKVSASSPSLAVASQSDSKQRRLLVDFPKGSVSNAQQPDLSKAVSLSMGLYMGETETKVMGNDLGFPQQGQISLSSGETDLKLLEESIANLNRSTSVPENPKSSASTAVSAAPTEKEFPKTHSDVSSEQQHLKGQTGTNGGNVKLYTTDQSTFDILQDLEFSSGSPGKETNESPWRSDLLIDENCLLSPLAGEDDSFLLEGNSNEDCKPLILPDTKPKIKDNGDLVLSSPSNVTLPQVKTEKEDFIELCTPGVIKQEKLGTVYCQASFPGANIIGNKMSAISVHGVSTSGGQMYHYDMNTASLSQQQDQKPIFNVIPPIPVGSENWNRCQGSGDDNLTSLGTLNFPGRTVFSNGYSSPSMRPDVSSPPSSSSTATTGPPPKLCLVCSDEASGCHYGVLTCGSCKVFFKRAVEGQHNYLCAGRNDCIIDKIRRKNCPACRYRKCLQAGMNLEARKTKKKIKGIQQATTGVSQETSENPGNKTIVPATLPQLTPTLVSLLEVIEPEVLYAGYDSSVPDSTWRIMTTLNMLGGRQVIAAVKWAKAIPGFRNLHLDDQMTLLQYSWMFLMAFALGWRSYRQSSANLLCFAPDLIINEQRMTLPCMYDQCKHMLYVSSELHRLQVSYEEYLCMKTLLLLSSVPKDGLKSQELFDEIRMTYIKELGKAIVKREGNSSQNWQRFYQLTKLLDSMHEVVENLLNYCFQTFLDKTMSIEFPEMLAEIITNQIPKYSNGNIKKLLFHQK
For experiment [6] the target is unchanged. Briefly: GR-EFC Redistribution (AID 451; calls by dose curve; also: potency is read from the fitted curve at half-maximal effect). The settings on record: CHO-K1 GR-EFC translocation, beta-gal luminescence, 2 h. The method in brief: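 Translocation of GR-ED fusion to nuclear EA restores b-gal, read by luminescence after 1 h room-temperature detection. Engineered CHO-K1 biosensor cells, 1,000/well, exposed 2 h at 37 C to titrations up to 46 uM final.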

The target of experiment [7] is 3',5'-cyclic-AMP phosphodiesterase 4B (Homo sapiens) (UniProt Q07343). Briefly: qHTS Assay for Inhibitors of PDE-IV (AID 607; active = well fitted activation curve with a large enough effect in the main read-out, with a control signal flat, not every such curve was filed as active; also: % of control where 0% means no effect). The method in brief:
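The readout is membrane depolarisation from a cAMP-sensing CNG channel, detected with a potential dye at ex 535/em 590. Cells were HEK293-derived (endogenous PDE-IV) at 1000 cells/well, titrated up to 22.9 uM final.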

In experiment [8] the target is Cytochrome P450 3A4 (Homo sapiens) (UniProt P08684). Briefly: qHTS Assay for Activators of Cytochrome P450 3A4 (AID 885). Also: nearly all actives have a fitted effect of over 65% in size. The method in brief: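 Activators are scored by enhanced luminescence from CYP3A4 conversion of luciferin-PPXE (25uM, equal to KM) to luciferin, after 60 min at RT with an NADPH-regenerating system.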
Cytochrome P450 3A4 (Homo sapiens), sequence (P08684 whole entry, looked up): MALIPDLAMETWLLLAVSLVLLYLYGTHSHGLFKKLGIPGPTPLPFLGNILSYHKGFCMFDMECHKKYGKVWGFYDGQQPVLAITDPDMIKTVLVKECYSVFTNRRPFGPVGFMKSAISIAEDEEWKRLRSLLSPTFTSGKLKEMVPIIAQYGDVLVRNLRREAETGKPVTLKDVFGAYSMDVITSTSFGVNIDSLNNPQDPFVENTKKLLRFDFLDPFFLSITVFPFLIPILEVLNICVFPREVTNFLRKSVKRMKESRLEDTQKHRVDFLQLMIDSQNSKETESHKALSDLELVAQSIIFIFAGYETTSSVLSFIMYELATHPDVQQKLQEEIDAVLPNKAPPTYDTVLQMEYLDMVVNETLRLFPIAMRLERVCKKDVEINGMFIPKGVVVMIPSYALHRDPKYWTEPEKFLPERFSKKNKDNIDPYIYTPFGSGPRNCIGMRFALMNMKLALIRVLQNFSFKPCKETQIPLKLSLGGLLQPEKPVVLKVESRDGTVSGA
Experiment [9] deals with DNA dC->dU-editing enzyme APOBEC-3G (Homo sapiens) (UniProt Q9HC16). Briefly: qHTS for inhibitors of Vif-A3G interactions: Validation (AID 588379). Also: 0% is about no effect. The method in brief: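 Yellow fluorescence (Ex 488, Em 500-530) of Vif-coexpressing HeLa A3G-eYFP cells, scanned by Acumen cytometer, reports blocked A3G degradation. Cells plated at 700/well overnight at 37 deg C before compound addition, then a further overnight compound incubation at 37 deg C.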
DNA dC->dU-editing enzyme APOBEC-3G (Homo sapiens), sequence (Q9HC16 whole entry, looked up): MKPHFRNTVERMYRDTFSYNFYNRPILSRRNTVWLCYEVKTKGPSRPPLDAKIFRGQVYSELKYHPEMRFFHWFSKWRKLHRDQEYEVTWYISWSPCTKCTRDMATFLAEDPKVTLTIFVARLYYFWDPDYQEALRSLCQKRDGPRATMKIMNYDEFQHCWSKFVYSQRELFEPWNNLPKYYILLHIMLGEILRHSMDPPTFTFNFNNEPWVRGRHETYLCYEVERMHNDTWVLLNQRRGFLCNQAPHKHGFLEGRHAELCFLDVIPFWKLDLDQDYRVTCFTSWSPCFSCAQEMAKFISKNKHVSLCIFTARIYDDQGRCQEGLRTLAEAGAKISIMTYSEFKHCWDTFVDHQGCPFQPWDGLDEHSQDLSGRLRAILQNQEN

A short description of experiment [10]: Cell Viability qHTS for small molecule stabilizers of the endoplasmic reticulum resident proteome (AID 1508629).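 Also: human SH-SY5Y neuroblastoma cells carrying the GLuc-SERCaMP reporter; compound exposure about 46 h in total before the viability read; % is scaled to controls: 0 for no effect and ±100 for the full control effect.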 The settings on record: cell viability counter-screen, 100 nM thapsigargin for final 4 h.
Experiment [11] can be described thus: Confirmation and Secondary Assay for Modulators of Hemoglobin Beta Chain Splicing at IVS2 654 locus (AID 910).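 Also: HeLa cells stably carrying EGFP split by mutant beta-globin IVS2-654 intron; % of control where 0% means no effect.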 The method in brief:
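Readout: per-well total peak green fluorescence (488 nm ex, 500–520 nm em) from objects 5–250 µm, reflecting correct splicing of an EGFP-654 reporter. Compounds were applied for 2 days at 37 °C to overnight-plated HeLa EGFP-654 cells; controls were DMSO and 500 nM IVS2-654 PNA.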

The nature of experiment [12]: Confirmation and Secondary Assay for Modulators of Hemoglobin Beta Chain Splicing at IVS2 705 locus (AID 930).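 Also: HeLa cells stably expressing the EGFP-705 splicing reporter; GFP fluorescence per well restored by corrected splicing of the IVS2-705 intron in EGFP; % of control where 0% means no effect.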 Summed up: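 Read-out: total peak GFP fluorescence per well (488 nm excitation, 500-520 nm emission) by laser-scanning cytometry. Cells: HeLa EGFP-705 splicing reporter, 2 days compound exposure in Optimem/2% FCS.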
In experiment [13] the target is Ubiquitin carboxyl-terminal hydrolase 1 (Homo sapiens) (UniProt O94782). Briefly: Inhibitors of USP1/UAF1: Pilot qHTS (AID 504865).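 Also: rhodamine fluorescence freed from ubiquitin-rhodamine substrate followed over time; top concentration of the series differs between compounds; % is scaled to controls: 0 for no effect and ±100 for the full control effect; nearly all actives have a fitted effect of over 35% in size.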 Summed up: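 Kinetic fluorescence assay: 1nM USP1/UAF1, 15 min compound preincubation, then 150nM Ub-Rho; 480/540 nm.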
Ubiquitin carboxyl-terminal hydrolase 1 (Homo sapiens), sequence (O94782 whole entry, looked up): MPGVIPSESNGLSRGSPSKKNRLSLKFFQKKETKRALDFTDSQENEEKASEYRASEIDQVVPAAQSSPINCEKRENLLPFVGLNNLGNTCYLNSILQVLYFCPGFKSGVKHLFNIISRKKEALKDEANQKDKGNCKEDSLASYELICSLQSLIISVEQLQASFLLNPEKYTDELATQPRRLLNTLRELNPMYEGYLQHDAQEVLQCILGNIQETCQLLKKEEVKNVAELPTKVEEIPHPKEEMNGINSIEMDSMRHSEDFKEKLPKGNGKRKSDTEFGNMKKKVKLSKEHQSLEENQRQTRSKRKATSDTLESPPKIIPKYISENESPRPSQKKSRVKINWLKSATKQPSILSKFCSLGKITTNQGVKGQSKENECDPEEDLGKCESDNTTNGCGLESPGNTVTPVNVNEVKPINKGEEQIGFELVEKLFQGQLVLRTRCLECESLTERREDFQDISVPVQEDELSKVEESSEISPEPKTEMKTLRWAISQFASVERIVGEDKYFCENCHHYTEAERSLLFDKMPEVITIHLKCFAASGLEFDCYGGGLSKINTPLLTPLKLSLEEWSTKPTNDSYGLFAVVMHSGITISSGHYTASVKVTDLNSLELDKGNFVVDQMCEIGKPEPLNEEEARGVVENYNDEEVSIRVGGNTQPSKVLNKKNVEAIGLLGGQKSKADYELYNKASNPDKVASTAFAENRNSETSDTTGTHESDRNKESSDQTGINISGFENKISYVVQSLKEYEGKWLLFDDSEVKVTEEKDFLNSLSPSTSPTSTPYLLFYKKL
Experiment [14] addresses Mitogen-activated protein kinase 10 (Mus musculus) (UniProt Q61831). The experiment is described as follows: JNK3 AlphaScreen Assay (AID 530; active = well fitted curve in either direction with a large enough effect, not every such curve was filed as active;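 also: kinase came from lysate of stimulated human HepG2 cells; signal reports phosphorylation of biotinylated GST-cJun 1-79 at Ser73 with 10 µM ATP; % is scaled to controls: 0 for no effect and ±100 for the full control effect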). The method in brief:
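qHTS titrations with 15 min compound pre-incubation before adding ATP (10 uM final). Read-out: AlphaScreen of Ser73-phosphorylated biotin-GST-cJun using HepG2 lysate JNK3 activated by IL-1β and TNFα.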

The nature of experiment [15]: qHTS Assay for Lipid Storage Modulators (AID 1519; calls by dose curve; as to activity change, negative = inhibition: % is scaled to controls: 0 for no effect and ±100 for the full control effect). The conditions noted are these: Drosophila S3 cells, BODIPY lipid droplet/cell ratio, laser cytometry, cells loaded with oleic acid. The method in brief: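 Cells seeded at 5,000 per well were treated with compounds over a concentration series and loaded with oleic acid (400 uM, as added). Lipid droplet fluorescence (488 nm excitation, 500-530 nm channel) was read by laser-scanning cytometry and normalized to 20 uM Triacsin C.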

Structures are written as SMILES. Results filed as inconclusive are left out. Where a structure was tested more than once in an assay, its records may differ in their call. Active and inactive are the calls of the source. Unless noted, calls follow the shape of the dose curve; as a rule, active = well fitted curve in the direction sought with a large enough effect; inconclusive = small, poorly fitted or top-dose-only effect, or another doubt; inactive = no such curve, though single readings can be large; an effect the other way counts as inactive or inconclusive. Where only a bound is given, the exact number is not on record here.

3',5'-cyclic-AMP phosphodiesterase 4B (Homo sapiens), sequence (Q07343 whole entry, looked up): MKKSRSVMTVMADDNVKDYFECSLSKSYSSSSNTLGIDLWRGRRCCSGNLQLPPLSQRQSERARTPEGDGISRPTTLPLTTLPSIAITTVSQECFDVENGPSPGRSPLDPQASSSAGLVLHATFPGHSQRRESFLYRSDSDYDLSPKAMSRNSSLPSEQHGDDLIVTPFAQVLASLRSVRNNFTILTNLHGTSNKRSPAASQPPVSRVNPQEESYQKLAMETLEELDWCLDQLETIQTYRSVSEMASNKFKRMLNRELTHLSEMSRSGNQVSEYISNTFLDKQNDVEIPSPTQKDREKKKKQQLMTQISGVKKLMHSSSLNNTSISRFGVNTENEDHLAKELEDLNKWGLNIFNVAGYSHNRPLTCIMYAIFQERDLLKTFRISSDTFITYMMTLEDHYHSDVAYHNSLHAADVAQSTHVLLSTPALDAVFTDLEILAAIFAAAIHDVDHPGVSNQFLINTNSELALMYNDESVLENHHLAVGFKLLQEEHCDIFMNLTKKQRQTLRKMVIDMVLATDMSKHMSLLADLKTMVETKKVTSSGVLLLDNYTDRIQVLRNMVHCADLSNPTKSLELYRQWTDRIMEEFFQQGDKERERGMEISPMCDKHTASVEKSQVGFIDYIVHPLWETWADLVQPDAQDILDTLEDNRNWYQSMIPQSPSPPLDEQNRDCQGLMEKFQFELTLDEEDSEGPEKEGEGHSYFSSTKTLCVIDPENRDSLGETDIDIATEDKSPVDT

`COc1ccc(C2Sc3ccccc3N(CCN(C)C)C(=O)[C@@H]2OC(C)=O)cc1` (some centres not stated): the Potency entry in experiment [1] and in experiment [2] was “inactive” in each case. Moreover, the Potency in [3] is 31.6 µM (active) and inactive.

As for `CC(C)C[C@H]1C(=O)N2CCC[C@@H]2[C@]2(O)O[C@](NC(=O)[C@@H]3C=C4c5cccc6[nH]c(Br)c(c56)C[C@H]4N(C)C3)(C(C)C)C(=O)N12`, the Potency entry in [4], in experiment [7], in [8], in experiment [9], in experiment [1] and in [2] was “inactive” each time. The figures for the Potency in [5], in experiment [6] and in experiment [3] were > 46 µM (inactive), > 46 µM (inactive) and 10 µM (active), respectively. The max response in experiment [10] was -14.6% (inactive).

Consider `NCCOB(c1ccccc1)c1ccccc1`, for which the Potency was 15.8 µM (active) in [4], > 46 µM (inactive) in experiment [5] and > 46 µM (inactive) in experiment [6]. Besides, the Potency result in experiment [7], in experiment [8], in experiment [13], in [9], in [1] and in experiment [2] was “inactive” each time. In addition, the outcome in experiment [11] and in [12] was inactive. For the same compound, the max response in experiment [10] was 2.88% (inactive).

On to `CN(Cc1ccccc1)C(=O)[C@H](Cc1ccc2ccccc2c1)NC(=O)[C@@H]1CCCN1C(=O)Nc1ccccc1[N+](=O)[O-]`, for which the Potency entry in experiment [1] and in experiment [2] was “inactive” throughout. For the same compound, the Potency in experiment [3] is 10 µM (active). In addition, the max response in experiment [10] is 12.2% (inactive).

For the compound `CCOC(=O)NC[C@H](Cc1ccc(OCCc2nc(-c3ccccc3)oc2C)cc1)N/C(C)=C\C(=O)c1ccc(C(F)(F)F)cc1`, the Potency result in experiment [8], in [1] and in experiment [2] was “inactive” in each case. For the same compound, the Potency in experiment [3] is 31.6 µM (active).

`COc1ccc(NS(=O)(=O)c2ccc(I)cc2)cc1N1CCN(C)CC1`: the Potency result in [4], in experiment [14], in experiment [7], in experiment [13], in experiment [9] and in [1] was “inactive” in each case. In addition, the Potency result in [2] was “inactive”. Further, the Potency is > 46 µM (inactive) in experiment [5], > 46 µM (inactive) in experiment [6] and 7.94 µM (active) in [3]. The activity change, negative = inhibition in experiment [15] (at 57.5 µM (top of the series)) was 12.5% (inactive). Besides, the max response in experiment [15] (measured here: cell count channel max response) was 18.9%; in experiment [15] (measured here: lipid channel max response) it was 28.9%; in [10], -15.1% (inactive).
